Measured values reported in PubChem BioAssay AID1159580 (chemical genetic matrix, 2015).
Where “and” joins values, the source holds several entries; their conditions need not be identical. Equal values may be shown once. About 2,000 (36%) of roughly 5,500 compounds were called active. Roughly 18% stayed inconclusive and do not appear here. No stated cut-off is given here; in the data, active means normalized growth mostly below about 0.91 (no sharp cut-off); inconclusive means no clear call, values can overlap the other calls; inactive means mostly above about 0.92. The list shows a part of the results.

Assay: chemical genetic growth profiling, strain panel (AID 1159580);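 further: tested at 20 µM; growth read once vehicle control cultures reached saturation at 30 °C; 1 = growth at the plate median or of vehicle wells; lower values mean less growth of the strain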
Conditions: S. cerevisiae deletion strains, growth OD

Measured: normalized growth

CN(C)C(=O)Oc1ccc[n+](C)c1
inactive: locus YAL021C, strain ccr4, hits give low values 1 | locus YAL026C, strain drs2, hits give low values 1.01 | locus YAL030W, strain snc1, hits give low values 0.998 | locus YAL040C, strain CLN3, hits give low values 0.966 | locus YBL061C, strain skt5, hits give low values 0.999 | locus YBR009C, strain hhf1, hits give low values 0.996 | locus YBR021W, strain FUR4, hits give low values 1.02 | locus YBR023C, strain chs3, hits give low values 1 | locus YBR171W, strain sec66, hits give low values 1 | locus YBR229C, strain ROT2, hits give low values 1.02 | locus YBR231C, strain swc5, hits give low values 1.03 | locus YBR279W, strain paf1, hits give low values 1 | locus YCL011C, strain gbp2, hits give low values 0.998 | locus YCL016C, strain dcc1, hits give low values 1.01 | locus YCL029C, strain bik1, hits give low values 1.02 | locus YCL061C, strain MRC1 (second series), hits give low values 0.992 | locus YCL061C, strain MRC1, hits give low values 1.01 | locus YCL069W, strain vba3, hits give low values 1 | locus YCR088W, strain abp1, hits give low values 1 | locus YDL005C, strain med2, hits give low values 1 | locus YDL035C, strain GPR1, hits give low values 1.03 | locus YDL040C, strain nat1, hits give low values 1 | locus YDL074C, strain BRE1, hits give low values 1 | locus YDL101C, strain DUN1, hits give low values 1.01 | locus YDL134C, strain PPH21, hits give low values 1.03 | locus YDL185W, strain tfp1, hits give low values 1.01 | locus YDL192W, strain arf1, hits give low values 1.02 | locus YDR001C, strain nth1, hits give low values 1 | locus YDR069C, strain doa4, hits give low values 1 | locus YDR101C, strain arx1, hits give low values 1.02 | locus YDR137W, strain rgp1, hits give low values 1.03 | locus YDR159W, strain sac3, hits give low values 1 | locus YDR162C, strain NBP2, hits give low values 1.02 | locus YDR195W, strain ref2 0.99 | locus YDR297W, strain sur2, hits give low values 0.999 | locus YDR318W, strain mcm21, hits give low values 1.02 | locus YDR334W, strain swr1, hits give low values 1 | locus YDR335W, strain msn5, hits give low values 0.996 | locus YDR363W, strain ESC2, hits give low values 0.885 | locus YDR388W, hits give low values 1.02 | locus YDR392W, strain spt3, hits give low values 0.996 | locus YDR502C, strain sam2, hits give low values 1.02 | locus YEL003W, strain gim4, hits give low values 0.993 | locus YEL037C, strain rad23, hits give low values 0.991 | locus YEL061C, strain CIN8 (second series), hits give low values 0.993 | locus YEL061C, strain CIN8, hits give low values 1.01 | locus YER002W, strain NOP16, hits give low values 1.01 | locus YER015W, strain faa2, hits give low values 0.989 | locus YER016W, strain bim1, hits give low values 1 | locus YER110C, hits give low values 1.03 | locus YER111C, strain swi4, hits give low values 1.02 | locus YER155C, strain BEM2 (second series), hits give low values 0.994 | locus YER155C, strain BEM2, hits give low values 1.02 | locus YER167W, strain BCK2, hits give low values 1.02 | locus YFR010W, strain ubp6, hits give low values 1.01 | locus YGL078C, strain dbp3, hits give low values 1.01 | locus YGL086W, strain mad1, hits give low values 1 | locus YGL167C, strain pmr1, hits give low values 1.01 | locus YGL173C, strain kem1, hits give low values 1.01 | locus YGL227W, strain vid30, hits give low values 1.01 | locus YGL240W, strain doc1, hits give low values 1.01 | locus YGL248W, strain PDE1, hits give low values 1 | locus YGL253W, strain hxk2, hits give low values 1 | locus YGR135W, strain pre9, hits give low values 1.05 | locus YGR229C, strain SMI1, hits give low values 1.01 | locus YGR252W, strain gcn5, hits give low values 1.01 | locus YHR013C, strain ard1, hits give low values 1.01 | locus YHR027C, strain rpn1, hits give low values 1.01 | locus YHR030C, strain SLT2, hits give low values 1.02 and 1.01 | locus YHR079C, strain IRE1 (second series), hits give low values 1.01 | locus YHR079C, strain IRE1, hits give low values 1 | locus YHR094C, strain hxt1, hits give low values 1.02 | locus YHR129C, strain ARP1, hits give low values 1.01 | locus YHR142W, strain chs7, hits give low values 0.994 | locus YHR200W, strain rpn10, hits give low values 1.02 | locus YIL066C, strain RNR3, hits give low values 1.02 | locus YIL073C, strain SPO22, hits give low values 1.06 | locus YIL125W, strain kgd1, hits give low values 1.02 | locus YIR030C, strain dcg1, hits give low values 1.02 | locus YJL092W, strain hpr5, hits give low values 1.02 | locus YJL095W, strain BCK1 (second series), hits give low values 1.01 | locus YJL095W, strain BCK1, hits give low values 0.994 and 1.04 | locus YJL115W, strain asf1, hits give low values 0.993 | locus YJL129C, strain trk1, hits give low values 1.01 | locus YJL134W, strain LCB3, hits give low values 1.01 | locus YJL154C, strain vps35, hits give low values 0.995 | locus YJL164C, strain tpk1, hits give low values 1 | locus YJL166W, strain qcr8, hits give low values 0.996 | locus YJL168C, strain set2, hits give low values 1.01 | locus YJL187C, strain SWE1 (second series), hits give low values 1 | locus YJL187C, strain SWE1, hits give low values 1 | locus YJR043C, strain POL32, hits give low values 1 | locus YJR066W, strain TOR1, hits give low values 0.966
